These results are taken from the supplement of paper PMC10338343.

± gives the standard deviation.

One test has as its system MILI (PIWIL2) piRISC loaded with L1MC piRNA (26 nt). The test is described as follows: pre-steady-state target cleavage rate (min^-1); guide: L1MC piRNA 5'p-UAACUAAAUACUAUGCAAGCUGUAGG; MIWI and MILI are mouse PIWI proteins and EfPiwi is from a freshwater sponge; tags in brackets are library labels; higher = faster piRNA-guided slicing of the target. The note with it: auxiliary factor: 500 nM mouse GTSF1. Put shortly:
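In Cleave-'n-Seq, a transcribed, DNA-blocked target RNA library (0.1 nM) was combined with 1 nM active affinity-purified piRISC bearing one synthetic guide, with or without 500 nM GTSF1 partner protein. Reactions ran in HEPES–potassium acetate buffer at 33 °C for 0–8 or 0–960 min. Uncleaved targets were sequenced and normalised to depth and to weakly complementary targets, three trials were pooled, and k3 was capped at 0.0001 min^-1. The pre-steady-state cleavage rate was obtained by fitting a burst-and-steady-state model.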
Regarding UCCUGGAUGUCGAAGCAUAGUAUUUACGUUA, the “pre-steady-state target cleavage rate” value came to 0.0359 ± 0.0066. Turning to UCCUGGAACACGUUGCAUAGUAUUUACAAA, the “pre-steady-state target cleavage rate” value was found to be 0.0879 ± 0.017. In the case of UCCUGGAUGACCUUGCAUAGUAUUUUGUUA, the “pre-steady-state target cleavage rate” value is 0.0852 ± 0.023.

In the case of UCCUGGAUCAGCUUGCAUAGUAUUUACUAA, the “pre-steady-state target cleavage rate” value came to 0.0285 ± 0.011. For the sequence UCCUGGAUGUCCUUGCAUAGUAUUUUGUUA, the “pre-steady-state target cleavage rate” value was 0.0499 ± 0.0089.

Take UCCUGGUACAGCUUGCAUAGUAUAAUGAAA: the “pre-steady-state target cleavage rate” value was 0.0203 ± 0.0077. For the sequence UCCUGCUACAGCUUGGAUAGUAUUUACUUA, the “pre-steady-state target cleavage rate” value is 0.00864 ± 0.0043. The same measure, in the same setting: as for UCCUGGAUGUGCUUGCAUAGUAUUUUGAAA, the figure is 0.00858 ± 0.0064; as for UCCUGGAUGUCGAAGCAUAGUAUUAUAGUUA, 0.0614 ± 0.014; as for UCCUGGAACAGCUUGCAUAGUAUUAUCUAA, 0.0368 ± 0.012.

With UCCUGCUACUCGUUGCAUAGUAUUUAGAAA, the “pre-steady-state target cleavage rate” value came to 0.179 ± 0.032.

Take UCCUGGAUGUCGAACGUAUCUAUAAUGUUA: the “pre-steady-state target cleavage rate” value is under 0.0001. On the same count and under the same terms, as for “UCCUGGAUCAGCUUGCAUAGUUAAAUCAAA [g10:g22:cont:t1A]”, the figure is 0.00426 ± 0.0036; as for UCCUCCUACAGCUUCCAUAGUAUUUUGUUA, 0.0182 ± 0.0077; as for UCCUGGUACUGCUUGCAUAGUAUAUAGUUA, 0.168 ± 0.044.

As to UCCUGGAUCAGCAUGCAUAGUAUUUUCAAA, the “pre-steady-state target cleavage rate” value was determined as 0.0716 ± 0.018. Still for that read-out and setting: as for UCCUGGUACAGCUUGGAUAGAAUUUAGUUA, the figure is 0.0709 ± 0.025; as for UCCUGGAUGAGCUUGCAUAGUUUUUACUUA, 0.00548 ± 0.0051.

For the sequence UCCUGCUACAGCUUGCAUUCUAUUUUCAAA, the “pre-steady-state target cleavage rate” value was determined as 0.0184 ± 0.0078. The same measure, in the same setting: as for UCCUGGUACAGCUUGCAUAGUAUUGUAGUUA, the figure is 0.233 ± 0.055; as for UCCUGGAACAGCUUGCAUAGUAAAAAGUAA, 0.076 ± 0.022.

Regarding UCCUGGAUGUGCUUGCAUUGUAUUUUGUUA, the “pre-steady-state target cleavage rate” value worked out at 0.0555 ± 0.015. For UCCUGGAUGUCCUUGCUAUGUAUUUAGUAA, the “pre-steady-state target cleavage rate” value is 0.00762 ± 0.0042.

Regarding UCCUGGAACAGCUUGCAUAGUAAUUACUUA, the “pre-steady-state target cleavage rate” value came to 0.023 ± 0.0082.

For the sequence UCCUGGAUCAGCUUGCAUAGUAUUUAGCUA, the “pre-steady-state target cleavage rate” value was 0.00534 ± 0.0036.

With UCCUGGAUGUGCUUGCAUAUAUUUAGUUA, the “pre-steady-state target cleavage rate” value was found to be 0.00444 ± 0.0037. The same measure, in the same setting: as for UCCUGGAUGUCGAAGCAUAGUAUUCUAGUUA, the figure is 0.0193 ± 0.0065; as for UCCUGGAUCACCUUCCAUAGUAUUUAGUUA, 0.0405 ± 0.012; as for UCCUGGUACAGCUUGCAUAGUAUUUACUAA, 0.0179 ± 0.0081. Consider UCCUGGAUCAGCUUGCAUAGUAAAAAGUUA, for which the “pre-steady-state target cleavage rate” value came to 0.102 ± 0.019.

With UCCUGGAACAGCUUGCAUAGUAAAAAGAAA, the “pre-steady-state target cleavage rate” value worked out at 0.0185 ± 0.0077. The same measure, in the same setting: then UCCUGGAUGAGCAAGCAUAGUAUUUACAAA, with 0.0174 ± 0.0067; and “UCCUGGAUGUCCUUGCAUAGUAUUAUCAAA [g7:g19:cont:t1A]”, with 0.0222 ± 0.0094; and UCCUGGAUGUGCUUGCAUAGUUUAUAGUUA, with 0.00502 ± 0.0041. Same read-out and setting: as for UCCUGGAUCAGGUUCCAUAGUAUUUAGUUA, the figure is 0.00709 ± 0.004. Still for that read-out and setting: then UCCUGCUACACCUUGCAUAGUAUUUAGAAA, with 0.169 ± 0.036.

The test is the same for the next values; noted with them: auxiliary factor: none (no GTSF1).
UCCUGGAUGUCGAACCAUGAGUAUUUAGUUA: the “pre-steady-state target cleavage rate” value is under 0.0001. Regarding UCCUGGAUGAGCUUGCAUAGAUAUUACAAA, the “pre-steady-state target cleavage rate” value was under 0.0001. For “UCCUGGAUGUCGAAGCAUAGUAAAAUCAAA [g9:g16:cont:t1A]”, the “pre-steady-state target cleavage rate” value is under 0.0001. As to UCCUGGAUGUCGAACGAUAGUAUAUUAGUUA, the “pre-steady-state target cleavage rate” value is under 0.0001.
